Reference: PubChem BioAssay AID588692 (Broad Institute, 2011)
Among all 360,000 compounds or so, about 830 (0.23%) were called active.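 How the source made its calls: active means mean luciferase reporter signal, scaled so untreated is 0 and the glycosylation-blocking control 100, at or above a set limit in every replicate; inconclusive means mean reaches the limit but not every replicate does; inactive means mean below the limit.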 This excerpt belongs to a sample that is enriched for actives.

experiment: D54 reporter luminescence gain compounds – D54 ERlucT cells, set 2, N-linked glycosylation inhibitor project, primary screen (AID 588692); settings: D54 ERlucT glycosylation luciferase reporter, 24 h; at 12.5 µM; stronger effect = higher value; percent of 100 nM tunicamycin response;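 further: luciferase carries N-glycosylation sites so blocking glycosylation raises the light; 0% = median of neutral control wells and 100% = median of 100 nM tunicamycin wells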

Reporter increase, active:
c1ccc2cc3c(NCCN4CCOCC4)ccnc3cc2c1 102%
COc1ccc2c(c1)[C@H]1[C@H](CO2)[C@H](c2ccccc2)[C@]2(C)C(=O)Nc3cc(F)c(F)cc3C(=O)N12 42%
O=C(NCc1ccc2c(c1)OCO2)c1cc([N+](=O)[O-])ccc1N1CCOCC1 25.7%
CN(C)S(=O)(=O)c1ccc(N2CCCC2)c(C(=O)Nc2cccc(F)c2)c1 48.8%
Cn1c(=O)n(C)c2cc(C(=O)Nc3ccc4c(c3)OCO4)ccc21 70.1%
O=C(NCCCn1ccnc1)c1cc(-c2ccccc2)on1 86.5%
NC(=O)CC(NC(=O)Cc1ccc(Br)cc1)c1ccc(NC2CC3CCC2C3)c([N+](=O)[O-])c1 (stereo not given) 43%
Cc1ccc(C(=O)Nc2ccc(NC(=O)c3cccs3)cc2)c(C)c1 47.6%
CCN(CC)CCOc1ccc2c(c1)C(=NNC(=O)c1ccccn1)c1cc(OCCN(CC)CC)ccc1-2 68.7%
C=CCN(CC=C)S(=O)(=O)c1ccc(C(=O)Nc2nc3c(s2)CCc2ccccc2-3)cc1 55.6%
Cc1ccc2nc(-c3ccncc3)cc(C(=O)Nc3ccncc3)c2c1 29.9%

Reporter increase, inactive:
NNC(=O)CNC(c1ccccc1)c1cc(Cl)ccc1NC(=O)c1ccccc1 (stereo not given) -3.39%
COCCCn1c(SCC(=O)Nc2oc(C)c3c(C)n[nH]c(=O)c23)nc2sc3c(c2c1=O)CCC3 4.94%
Cc1ccc(Nc2nc(CSc3nnc(-c4ccncc4)n3-c3ccccc3C)cs2)cc1 -2.15%
C=CCn1c(SCC(=O)NCC2CCCO2)nc2sc(C)c(C)c2c1=O (stereo not given) -1.1%
Cc1cccc(C)c1OCCN1CCOCC1 -0.152%
COc1cc(OC)c2c(-c3cccc(-c4cccc(N)c4)c3)cc(=O)oc2c1 4.55%
Cc1ccc2c(c1)NC(=O)[C@@]1(C)[C@@H](c3ccccc3)[C@H]3COc4ccc(Cl)cc4[C@@H]3N1C2=O 19.6%
CC(C)(Oc1ccc(C2CC2(Cl)Cl)cc1)C(=O)O (stereo not given) 4.07%
CC(C)OCCCNC(=S)N1CCC(C(=O)c2ccc3c(c2)OCCO3)CC1 -1.26%
COc1cc(OC)cc(C(=O)NCCCn2ccnc2)c1 -1.14%
COc1cccc(C(NC(C)=O)c2nc(-c3cnc4ccccc4c3)cs2)c1 (stereo not given) 1.72%
COc1ccc(-c2coc3c(C(=O)NC(C)C)cccc23)c(C)c1 -2.53%
CSc1cc(C)n(-c2ccccc2C)c(=S)c1C(C)=O -0.347%
CC[C@@]12C(=O)N(c3ccccc3)C(=O)N1[C@H](c1ccc(Br)cc1)[C@@H]1C(=O)N(C(C)(C)C)C(=O)[C@@H]12 -1.3%
Cc1cc(C)c2c(=O)n3c(nc2c1)C(CC(C)C)NC(=O)c1cc2ccccc2cc1-3 (stereo not given) -7.33%
COc1ccc(N2CCN(S(=O)(=O)c3cc4c5c(c3)C(C)C(=O)N5CCC4)CC2)cc1 (stereo not given) -1.71%
O=C1[C@H]2[C@@H](c3ccc(F)cc3)N3C(=O)N(c4ccc(C(F)(F)F)cc4)C(=O)[C@@]3(Cc3ccccc3)[C@H]2C(=O)N1C1CCCCC1 -7.93%
O=C(COc1ccc(Cl)cc1)Nc1ccc2oc(=O)ccc2c1 -2%
O=C1[C@H]2[C@@H](c3ccc(Cl)cc3)N3C(=O)N(c4cccc(F)c4)C(=O)[C@@]3(Cc3ccccc3)[C@H]2C(=O)N1C1CCCCC1 -1.72%
COc1ccccc1C(=O)COC(=O)CSCC(=O)Nc1cc(C)on1 1.73%
COc1ccc(C(C)C)cc1-c1ccc2nncn2c1 -0.123%
O=C1CN(C(=O)COC(=O)C2CC(=O)N(Cc3ccco3)C2)c2ccccc2N1 (stereo not given) 1.95%
CCN(CC)C(=O)CSc1nnc(-c2cnccn2)n1-c1ccc(C)cc1 1.32%
O=C1/C(=C\c2ccc(O)cc2)CCC1CNc1ccc(Cl)cc1 (stereo not given) 10.4%
COc1ccc(C)cc1NC(=O)CSc1cccc[n+]1[O-] 1.45%
CC(C)c1ccc(NC(=O)CCN2C(=O)c3ccc([N+](=O)[O-])cc3C2=O)cc1 1.26%
Cc1sc2ncnc(SCC(=O)Nc3ccc(CN4CCCC4)cc3)c2c1C -0.51%
CNC(=O)C(NC(=O)c1ccccc1)=C(C)C -0.912%
Cc1cc2oc(=O)cc(CN(C)Cc3ccccc3)c2cc1Cl 0.116%
CC/C(=N/Nc1ccccc1)c1cnnc(SC)n1 0.994%
COc1ccccc1CNC(=O)CNC(=O)c1cn(-c2ccccc2OC)c(=O)c2ccccc12 1.89%
Cc1ccc(C)c(NC(=O)C2Cc3ccccc3CN2C(=O)OCc2ccccc2)c1 (stereo not given) -1.83%
CSc1ccc(/C=N/N2CCN(Cc3ccccc3Cl)CC2)cc1 2.53%
O=C(Nc1ccc(N2CCCC2=O)cc1)c1cncc(Br)c1 -9.16%
Cc1ccc(F)c(S(=O)(=O)NC(=O)C2(C)CCN2C(=O)CCc2cccs2)c1 (stereo not given) 2.26%
CCCNC(=O)C1(C)CCN(Cc2ccc(Cl)c(Cl)c2)C1 (stereo not given) 0.635%
Cn1c(CCN2CCN(c3ccccn3)CC2)nc2cc(NS(=O)(=O)c3ccc(F)cc3)ccc21 -5.5%
COc1cc(CCN=Cc2ccccc2O)c([N+](=O)[O-])cc1OC 2.9%
O=C(O[C@H]1[C@H](Cc2ccccc2)NS(=O)(=O)[C@H]2C[C@@H]3C=C[C@]12O3)c1ccc([N+](=O)[O-])cc1 2.96%
Cc1[nH]nc(-c2ccc(OCc3cnn(-c4ccccc4)c3)cc2O)c1Oc1ccc(Cl)cc1 -4.08%
C=CCC[C@@H](Cc1ccc(F)cc1)C(=O)OC[C@H](Cc1c[nH]c2ccccc12)NC(=O)[C@@H](CC=C)CC(=O)N(CCO)Cc1ccccc1 -0.357%
CCCNC(=O)C1(C)CCCN(C(=O)c2oc3ccccc3c2C)C1 (stereo not given) -0.622%
O=C(CNCc1ccco1)Nc1cc(S(=O)(=O)N2CCOCC2)ccc1N1CCCC1 2.55%
COc1ccccc1-c1nnc2n1N=C(c1ccc(OC(F)F)c(OCC3CC3)c1)CS2 5.65%
CC(=O)NC(Cc1ccc(F)c(F)c1)C(=O)NC1CCN(c2nnnn2-c2ccccc2)CC1 (stereo not given) 0.485%
C[C@H](CO)N1C[C@H](C)[C@H](CN(C)CC2CC2)Oc2ccc(NC(=O)CCN3CCOCC3)cc2C1=O 1.29%
O=C(N/N=C/C=C/c1ccccc1)C1CC1(c1ccccc1)c1ccccc1 (stereo not given) -0.496%
Cc1ccc(C(=O)Nc2ccc3c(c2)OCCO3)cc1S(=O)(=O)N1CCOCC1 -2.07%
Cn1cnnc1SCc1nnc(-c2ccccc2Br)o1 2.03%
COc1ccc(Cl)cc1NS(=O)(=O)c1cccc(C(=O)NC2CCC(O)CC2)c1 (stereo not given) -1%
O=C(O)CC(Cc1ccccc1)C(=O)Nc1ccc([N+](=O)[O-])cc1 (stereo not given) -1.27%
COc1cccc(CNC(=O)Cn2c(=O)oc3cc(S(=O)(=O)N4CCCCC4)ccc32)c1 -0.785%
O=C(Cc1ccccc1)Nc1ccc(C(=O)Nc2ccccc2C(=O)O)cc1 1.55%
CCCNC(=O)C1(C)CCN(C(=O)c2cc(F)ccc2C)C1 (stereo not given) -0.06%
CC1CCCCN1CCCNc1ccc(C(CC(N)=O)NC(=O)c2ccccc2)cc1[N+](=O)[O-] (stereo not given) 2.79%
O=[N+]([O-])c1cc(S(=O)(=O)Nc2cccc(Cl)c2)ccc1N=Nc1c(O)[nH]c2ccccc12 -5.47%
COc1ccc(CNC(=O)C[C@H]2C[C@H](C(=O)N3CCOCC3)[C@@]3(C)c4[nH]c5cc(CCC(=O)N(C)C)ccc5c4CCN3C2=O)cc1OC 1.84%
O=C(NCC1CCCO1)C(C(=O)c1ccccc1)n1cc(Cl)ccc1=O (stereo not given) 1.12%
O=C(COC(=O)Cn1cnc2ccccc2c1=O)NCc1ccccc1Cl 0.775%
CCN(C(=O)COC(=O)c1cc(S(=O)(=O)N2CCc3ccccc32)ccc1OC)C1CCS(=O)(=O)C1 (stereo not given) -1.41%
Cc1ccc(S(=O)(=O)NN=C2CC(C)(C)CC(=O)C2(C)C)cc1 -0.913%
CN(C)C(=O)N=NC(=O)N(C)C 0.968%
CSCCC(C(=O)NC1=NCCS1)N1C(=O)c2ccccc2C1=O (stereo not given) -0.003%
O=c1ccc2cc(S(=O)(=O)NCCCc3ccccc3)ccc2[nH]1 -0.159%
OC[C@@H]1CN(Cc2ccc3c(c2)OCO3)C[C@H](n2cnc3c(NCc4ccco4)ncnc32)O1 -0.219%
C=CCn1c(SCC(=O)NCCCO)nc2sc3c(c2c1=O)CCC3 0.299%
COC(=O)c1ccc(COC(=O)C2CCN(S(=O)(=O)c3c(Cl)cccc3Cl)CC2)o1 0.74%
Cc1[nH]n(C(N)=S)c(=O)c1N=Nc1ccc(Cl)cc1Cl -0.0505%
Cc1cc(O)ccc1-c1cc(C(=O)NCc2cc(C(F)(F)F)cc(C(F)(F)F)c2)[nH]n1 1.18%
CCOC(=O)C1CCCN(Cc2nc(N)nc(Nc3ccc(C)cc3)n2)C1 (stereo not given) 1.57%
CCc1nnc(NC(=O)C2CC(=O)N(c3ccc4c(c3)OCCO4)C2)s1 (stereo not given) 1.58%
CC(CNS(=O)(=O)c1ccc(Br)cc1)CN(C)C (stereo not given) 0.673%
CSc1ncnc2c1ncn2CCCNCc1ccco1 -1.13%
Cc1sc2c(c1C)c(=O)n(-c1ccccc1)c1nncn21 3.73%
